Assay results reported in PubChem BioAssay (Tox21).
Several values for one entry are separate records, joined by “and”; a condition that tells them apart may be missing. Equal values may be shown once. Inconclusive results are not listed. Some compounds were tested as several samples or in several runs, with calls that do not always agree. Activity calls are given as the source filed them. Unless noted, calls come from the whole dose curve.

Legend:
[1] = qHTS assay to identify small molecule antagonists of the sonic hedgehog signaling (Shh) pathway (AID 1259369); note: nearly all actives have a fitted effect of over 45% in size; note: potency is the fitted concentration of half-maximal effect
How it was run: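 Conditioned medium drives Shh signalling in 3T3Gli1-Luc cells; compounds in DMSO co-applied, 24hr at 37 C, then luciferase luminescence.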

[2] = qHTS assay to identify small molecule agonists of the androgen receptor (AR) signaling pathway in the presence of an antagonist - cell viability counter screen (AID 1259379; active = well fitted curve in the direction sought with a large enough effect in the repeat runs; an effect the other way counts as inactive or inconclusive;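 note: MDA-kb2 human breast cancer cells carrying an MMTV luciferase reporter; series mostly up to about 92 µM; nearly all actives have a fitted effect of over 25% in size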)
How it was run: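 A CellTiter-Fluor read-out measured viability of MDA-kb2 reporter cells (MMTV promoter with AR and GR response elements). Treatment: nilutamide 3.0uM final with compounds at 15 concentrations, 16 hr, 37C, 0% CO2.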

[3] = qHTS assay to identify small molecule antagonists of the estrogen receptor beta (ER-beta) signaling pathway - cell viability counter screen (AID 1259382; active = well fitted curve in the direction sought with a large enough effect in the repeat runs; an effect the other way counts as inactive or inconclusive; note: nearly all actives have a fitted effect of over 55% in size; note: potency is the fitted concentration of half-maximal effect)
How it was run: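 Agonist-stimulated (1nM E2) ER-beta-UAS-bla HEK293T cells are incubated with library compounds for 16 hr at 37C. Cell viability is then assessed in the reporter-assay wells by adding CellTiter-Glo and reading luminescence after 30 min.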

[4] = biological target: Estrogen receptor (Homo sapiens) (UniProt P03372); experiment: qHTS assay to identify small molecule agonists of the estrogen receptor alpha (ER-alpha) signaling pathway in the presence of an antagonist (AID 1259383); note: top concentration of the series differs between compounds; nearly all actives have a fitted effect of over 15% in size
Chain of Estrogen receptor (Homo sapiens) (P03372 whole entry, looked up): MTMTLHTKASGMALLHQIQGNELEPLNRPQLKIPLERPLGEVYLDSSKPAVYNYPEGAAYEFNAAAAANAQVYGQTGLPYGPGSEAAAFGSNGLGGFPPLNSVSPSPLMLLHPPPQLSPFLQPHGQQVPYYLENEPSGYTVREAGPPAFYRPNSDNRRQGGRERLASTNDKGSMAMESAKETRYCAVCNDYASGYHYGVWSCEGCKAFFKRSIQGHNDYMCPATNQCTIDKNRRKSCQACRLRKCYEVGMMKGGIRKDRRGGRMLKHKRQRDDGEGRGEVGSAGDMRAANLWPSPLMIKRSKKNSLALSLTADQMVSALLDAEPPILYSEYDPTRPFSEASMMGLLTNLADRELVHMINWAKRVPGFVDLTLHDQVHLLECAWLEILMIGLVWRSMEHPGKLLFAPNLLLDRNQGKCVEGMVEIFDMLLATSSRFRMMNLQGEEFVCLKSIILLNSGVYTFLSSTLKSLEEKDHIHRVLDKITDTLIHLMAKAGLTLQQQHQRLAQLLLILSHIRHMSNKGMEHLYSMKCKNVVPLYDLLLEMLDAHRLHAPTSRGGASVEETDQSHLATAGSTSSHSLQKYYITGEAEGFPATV
How it was run: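 Using VM7Luc4E2 cells seeded 24hr before treatment, antagonist ICI-182,780 (10.0nM final) was added, followed by compounds at 15 concentrations. Plates incubated 22hr; ONE-Glo luminescence quantified reporter activity.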

[5] = qHTS assay to identify small molecule agonists or antagonists of the thyroid stimulating hormone receptor (TSHR) signaling pathway - wild type cell line counter screen (AID 1259384)
How it was run: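 Wild-type HEK293 cells were plated 18 h at 37 C/5% CO2, pin-dosed with compound plus Ro20-1724 medium, held 30 min at room temperature, then given cAMP-d2 and anti-cAMP-cryptate; fluorescence was read after 1 h. Fifteen concentrations, triplicate.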

[6] = biological target: Thyrotropin receptor (Homo sapiens) (UniProt P16473); experiment: qHTS assay to identify small molecule antagonists of the thyroid stimulating hormone receptor (TSHR) signaling pathway (AID 1259385); note: nearly all actives have a fitted effect of over 20% in size
Chain of Thyrotropin receptor (Homo sapiens) (P16473 whole entry, looked up): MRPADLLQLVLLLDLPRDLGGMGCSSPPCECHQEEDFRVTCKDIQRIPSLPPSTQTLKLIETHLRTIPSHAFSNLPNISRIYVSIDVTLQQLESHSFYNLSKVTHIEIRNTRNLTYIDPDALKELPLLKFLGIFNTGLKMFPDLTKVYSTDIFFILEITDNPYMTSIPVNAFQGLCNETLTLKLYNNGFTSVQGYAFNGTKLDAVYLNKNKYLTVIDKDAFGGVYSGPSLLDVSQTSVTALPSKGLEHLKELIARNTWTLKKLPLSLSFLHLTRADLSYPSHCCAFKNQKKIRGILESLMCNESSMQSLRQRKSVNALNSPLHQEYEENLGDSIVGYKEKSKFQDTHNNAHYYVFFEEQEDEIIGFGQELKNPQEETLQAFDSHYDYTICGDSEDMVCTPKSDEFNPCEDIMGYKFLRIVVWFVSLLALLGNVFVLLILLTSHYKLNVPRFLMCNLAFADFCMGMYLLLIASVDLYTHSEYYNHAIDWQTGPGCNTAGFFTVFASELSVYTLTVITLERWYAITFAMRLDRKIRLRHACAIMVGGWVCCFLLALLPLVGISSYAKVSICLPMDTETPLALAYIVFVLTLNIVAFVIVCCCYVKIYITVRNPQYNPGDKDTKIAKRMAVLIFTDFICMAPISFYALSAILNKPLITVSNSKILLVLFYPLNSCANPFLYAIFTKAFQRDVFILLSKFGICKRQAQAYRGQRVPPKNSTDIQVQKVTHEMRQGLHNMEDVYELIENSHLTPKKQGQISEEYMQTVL
How it was run: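 TSHR-HEK293 cells were plated and held 18 h at 37C/5% CO2, then given compound plus Ro20-1724 and stimulated with TSH at 1.5 ng/mL final. After 30 min at room temperature, cAMP was detected with cAMP-d2/anti-cAMP-cryptate (1 h) by fluorescence.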

[7] = qHTS assay to identify small molecule agonists of the estrogen receptor alpha (ER-alpha) signaling pathway in the presence of an antagonist - cell viability counter screen (AID 1259386; active = well fitted curve in the direction sought with a large enough effect in the repeat runs; an effect the other way counts as inactive or inconclusive;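 note: series mostly up to about 92 µM; cells exposed to compounds for 22 h at 37 °C before the viability read; nearly all actives have a fitted effect of over 30% in size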)
How it was run: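 ICI-182,780 at 10.0nM final accompanies the compound titration (15 concentrations, 22hr, 37C) on VM7Luc4E2 cells. The CellTiter-Fluor fluorescence readout runs in the same wells as the luciferase assay.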

[8] = biological target: Progesterone receptor (Homo sapiens) (UniProt P06401); experiment: qHTS assay to identify small molecule agonists of the progesterone receptor (PR) signaling pathway (AID 1346784); note: nearly all actives have a fitted effect of over 30% in size
Chain of Progesterone receptor (Homo sapiens) (P06401 whole entry, looked up): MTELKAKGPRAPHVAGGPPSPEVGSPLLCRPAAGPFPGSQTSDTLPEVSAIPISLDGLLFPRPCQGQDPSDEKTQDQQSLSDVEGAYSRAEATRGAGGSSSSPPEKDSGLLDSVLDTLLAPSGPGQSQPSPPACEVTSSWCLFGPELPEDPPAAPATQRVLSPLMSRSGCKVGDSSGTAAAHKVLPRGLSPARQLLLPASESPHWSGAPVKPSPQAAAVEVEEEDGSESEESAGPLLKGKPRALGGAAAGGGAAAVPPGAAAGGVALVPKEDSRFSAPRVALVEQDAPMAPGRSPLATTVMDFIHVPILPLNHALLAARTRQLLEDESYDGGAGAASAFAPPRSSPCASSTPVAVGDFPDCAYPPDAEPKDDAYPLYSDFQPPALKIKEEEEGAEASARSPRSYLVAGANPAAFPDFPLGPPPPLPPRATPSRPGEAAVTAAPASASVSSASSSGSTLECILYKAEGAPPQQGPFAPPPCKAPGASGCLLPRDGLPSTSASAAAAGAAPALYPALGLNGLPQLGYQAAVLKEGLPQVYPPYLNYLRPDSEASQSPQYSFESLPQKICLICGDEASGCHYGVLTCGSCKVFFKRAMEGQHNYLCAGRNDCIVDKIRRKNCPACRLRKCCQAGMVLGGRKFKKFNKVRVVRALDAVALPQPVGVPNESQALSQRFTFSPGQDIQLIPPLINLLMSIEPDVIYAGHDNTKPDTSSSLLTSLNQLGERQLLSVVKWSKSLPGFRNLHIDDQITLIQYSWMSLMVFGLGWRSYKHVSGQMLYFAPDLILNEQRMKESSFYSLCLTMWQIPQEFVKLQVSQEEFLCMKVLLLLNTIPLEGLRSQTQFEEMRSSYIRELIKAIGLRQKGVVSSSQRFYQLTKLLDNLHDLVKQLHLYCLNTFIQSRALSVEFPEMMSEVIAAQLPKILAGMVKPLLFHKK
How it was run: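 HEK 293T PR-UAS-bla reporter cells, 2% charcoal-stripped FBS; 6 hr settle at 37C/5% CO2, compound (DMSO) 16 hr, LiveBLAzer B/G FRET substrate 2 hr RT, fluorescence intensity read.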

[9] = biological target: Progesterone receptor (Homo sapiens) (UniProt P06401); experiment: qHTS assay to identify small molecule antagonists of the progesterone receptor (PR) signaling pathway (AID 1346795; active = well fitted inhibition curve with a large enough effect in the signal ratio in the repeat runs, not every such curve was filed as active; the % refers to the signal ratio)
How it was run: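 Beta-lactamase reporter, HEK293T PR-UAS-bla line; 2% charcoal-stripped FBS; 6 hr pre-incubation, 37C/5% CO2. Compound + R5020 1 nM final, 16 hr. LiveBLAzer B/G FRET substrate, 2 hr RT; fluorescence intensity read.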

[10] = qHTS assay to identify small molecule antagonists of the progesterone receptor (PR) signaling pathway - cell viability counter screen (AID 1346798; active = well fitted curve in the direction sought with a large enough effect in the repeat runs; an effect the other way counts as inactive or inconclusive; note: nearly all actives have a fitted effect of over 50% in size; note: potency is the fitted concentration of half-maximal effect)
How it was run: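 Luminescence readout (CellTiter-Glo, 30 min, RT) of viability in PR-UAS-bla HEK293T cells exposed to compound and R5020 agonist for 16 hr at 37C, 5% CO2; run in the same wells as the beta-lactamase reporter read.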

[11] = qHTS assay to identify small molecule agonists of the progesterone receptor (PR) signaling pathway - cell viability counter screen (AID 1346799); note: nearly all actives have a fitted effect of over 45% in size; note: potency is the fitted concentration of half-maximal effect
How it was run: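 HEK293T PR-UAS-bla, 3,000 cells/well, 2% charcoal-stripped FBS; 6 h settle, compound 16 h at 37C/5% CO2; LiveBLAzer 2 h RT, then CellTiter-Glo 30 min RT, luminescence read.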

[12] = qHTS assay to identify small molecule antagonists of the TGF-beta/Smad signaling pathway - cell viability counter screen (AID 1346824; active = well fitted curve in the direction sought with a large enough effect in the repeat runs; an effect the other way counts as inactive or inconclusive; note: nearly all actives have a fitted effect of over 50% in size)
How it was run: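 SBE-bla HEK 293T cells were plated overnight at 37 C, then given compounds in DMSO plus TGF-beta1 (added as 0.25 ng/mL solution) for 5 hr. After the bla read, CellTiter-Glo was added to the same wells and luminescence read after 30 min at room temperature.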

[13] = qHTS assay to identify small molecule agonists of the TGF-beta/Smad signaling pathway (AID 1346859; active = well fitted activation curve with a large enough effect in the signal ratio in the repeat runs, not every such curve was filed as active; the % refers to the signal ratio; note: series mostly up to about 77 µM)
How it was run: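 Read-out: fluorescence at 460 and 530 nm (405 nm excitation) after a 2 hr room-temperature incubation with beta-lactamase FRET substrate. SBE-bla HEK 293T cells had been treated with test compounds for 5 hr at 37 C.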

[14] = biological target: Thyrotropin-releasing hormone receptor (Homo sapiens) (UniProt P34981); experiment: qHTS assay to identify small molecule antagonists of the thyrotropin-releasing hormone receptor (TRHR) signaling pathway (AID 1346877; active = well fitted inhibition curve with a large enough effect in the repeat runs, not every such curve was filed as active; note: series mostly up to about 51 µM)
Chain of Thyrotropin-releasing hormone receptor (Homo sapiens) (P34981 whole entry, looked up): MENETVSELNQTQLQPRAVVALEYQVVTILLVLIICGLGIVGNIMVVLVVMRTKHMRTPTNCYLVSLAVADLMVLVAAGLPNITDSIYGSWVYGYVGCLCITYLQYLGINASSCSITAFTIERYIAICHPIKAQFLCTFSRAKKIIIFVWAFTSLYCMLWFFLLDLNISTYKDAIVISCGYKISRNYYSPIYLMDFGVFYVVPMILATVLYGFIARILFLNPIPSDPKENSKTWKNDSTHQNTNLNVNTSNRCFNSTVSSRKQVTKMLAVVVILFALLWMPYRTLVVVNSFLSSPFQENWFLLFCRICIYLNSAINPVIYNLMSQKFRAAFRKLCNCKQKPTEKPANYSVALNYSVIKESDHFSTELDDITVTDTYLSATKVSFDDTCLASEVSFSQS
How it was run: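 Screening used HEK293 cells engineered with TRHR, with a brief 5 min room-temperature compound exposure preceding addition of TRH to 1 nM. The read-out was kinetic calcium-dye fluorescence, concentration-response from 15 doses in triplicate.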

[15] = biological target: Thyrotropin-releasing hormone receptor (Homo sapiens) (UniProt P34981); experiment: qHTS assay to identify small molecule agonists of the thyrotropin-releasing hormone receptor (TRHR) signaling pathway (AID 1346891);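 note: HEK293 cells expressing TRHR with calcium dye readout; series mostly up to about 58 µM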
How it was run: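 HEK293/TRHR cells, 1500 per well, 18 h 37 °C; Ca dye 2 h 37 °C; pin-tool compound addition (agonist mode); kinetic fluorescence 3 min, 1 s reads; 15 concentrations, triplicate.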

[16] = qHTS assay to identify small molecule agonists of the estrogen receptor beta (ER-beta) signaling pathway - cell viability counter screen (AID 1259380; active = well fitted curve in the direction sought with a large enough effect in the repeat runs; an effect the other way counts as inactive or inconclusive; note: nearly all actives have a fitted effect of over 30% in size; note: potency is the fitted concentration of half-maximal effect)
How it was run: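 Cells used were ER-beta-UAS-bla HEK293T in medium with 2% charcoal-stripped FBS. They were treated for 16 hr at 37C. Viability came from CellTiter-Glo luminescence.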

[17] = qHTS assay to identify small molecule agonists of the TGF-beta/Smad signaling pathway - cell viability counter screen (AID 1346829; active = well fitted curve in the direction sought with a large enough effect in the repeat runs; an effect the other way counts as inactive or inconclusive; note: top concentration of the series differs between compounds; nearly all actives have a fitted effect of over 45% in size)
How it was run: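 Tox21 qHTS format: SBE-bla HEK 293T cells treated with DMSO-dissolved compounds for 5 hr; CellTiter-Glo luminescence after 30 min at room temperature.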

Measured: Potency

CCCC[N+]1(C)[C@@H]2CC(OC(=O)[C@H](CO)c3ccccc3)C[C@H]1[C@@H]1O[C@@H]12 (some centres undefined)
not listed: [16] | [17]
inactive: all other assays above

COC(=O)Cc1ccccc1
not listed: [5] | [6] | [14] | [15] | [16] | [17]
inactive: all other assays above

OCC1CO1 (centres undefined)
not listed: [5] | [6] | [14] | [15]
inactive: all other assays above

CCOC(=O)NC(O)C(Cl)(Cl)Cl (centres undefined)
not listed: [14] | [15] | [16]
inactive: all other assays above

CCNC(=O)NC(=O)/C(C#N)=N/OC
not listed: [8] | [9]
inactive: all other assays above

CCOP(=S)(OCC)SCSc1cc(Cl)ccc1Cl
not listed: [10] | [17]
inactive: all other assays above

C[N+]1(CCF)[C@@H]2CC[C@H]1CC(OC(=O)C(O)(c1ccccc1)c1ccccc1)C2 (some centres undefined)
not listed: [11] | [16] | [17]
inactive: all other assays above

NCCc1cc(O)c(O)cc1O
not listed: [6] | [7]
inactive: all other assays above

CCC[N+](CCC)(CCC)CCC
not listed: [5] | [6]
inactive: all other assays above

CC(=O)OC(c1ccccc1)C(Cl)(Cl)Cl (centres undefined)
not listed: [6] | [9] | [14] | [15]
inactive: all other assays above

CCc1ccccc1N
not listed: [9] | [10] | [14] | [15] | [17]
inactive: all other assays above

C1CS1
not listed: [16] | [17]
inactive: all other assays above

CC(C)c1ccc(OP(=O)(Oc2ccc(C(C)C)cc2)Oc2ccc(C(C)C)cc2)cc1
active: [1] 13.8 µM and 12.2 µM and 15.3 µM | [16] 21.8 µM and 27.3 µM and 21.7 µM | [3] 27.5 µM and 30.6 µM | [10] 30.6 µM
inactive and 30.6 µM (active): [11]
not listed: [9] | [17]
inactive: all other assays above

CCC(C)(C)O
not listed: [6] | [16]
inactive: all other assays above

CCOc1cccc(C2(N3CCN(c4ccccc4)CC3)CCC(C)CC2)c1 (centres undefined)
not listed: [10]
inactive: all other assays above

CCCC1CCCCN1 (centres undefined)
not listed: [10]
inactive: all other assays above
